40 compounds from PubChem BioAssay AID489008 (National Center for Advancing Translational Sciences (NCATS), 2010) can be followed below.

The structures appear in SMILES notation. Inconclusive results are not listed. The source made the active and inactive calls. Calls come from the whole dose curve; as a rule, active = well fitted inhibition curve with a large enough effect; inconclusive = small, poorly fitted or top-dose-only effect; inactive = flat fitted curve, though single readings scatter.
Potency is the fitted concentration of half-maximal effect.

Chain of Ferritin light chain (Equus caballus) (P02791 2-175 limits assumed): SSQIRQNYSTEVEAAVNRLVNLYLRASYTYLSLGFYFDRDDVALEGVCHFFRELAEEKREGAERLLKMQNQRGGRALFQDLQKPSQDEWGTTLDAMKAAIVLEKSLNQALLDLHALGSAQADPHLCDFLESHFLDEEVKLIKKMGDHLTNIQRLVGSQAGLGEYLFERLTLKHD

The test addresses Ferritin light chain (Equus caballus) (UniProt P02791). Nature of the test: Confirmation Assay for Identification of Novel General Anesthetics. Note: nearly all actives have a fitted effect of over 40% in size. To be noted: apoferritin 1-aminoanthracene fluorescence displacement. The source says: Anesthetic development has remained a largely empirical process. There are growing concerns about the cognitive effects of known general anesthetics and acceleration of the onset of neurodegenerative disease. The compounds' toxicity and multiple specific binding targets in the mammalian brain [4] has made them less attractive as drug leads. In this assay, a GABAergic mimetic model system, apoferritin and a profluorescent 1-aminoanthracene ligand (1-AMA), was used to construct a competitive binding assay for identification of novel general anesthetics. The assay was validated for 1-AMA using other known anesthetics, such as isoflurane (CID:3763) and propofol (CID: 4943), [6]. This particular BioAssay is a confirmation of followup compounds from primary screen AID:485281.
[1] S.L. Bianchi, T. Tran, C. Liu, S. Lin, Y. Li, J.M. Keller, R.G. Eckenhoff, and M.F. Eckenhoff, Brain and behavior changes in 12-month-old Tg2576 and nontransgenic mice exposed to anesthetics. Neurobiol Aging 29 (2008) 1002-10.
[2] Z. Xie, Y. Dong, U. Maeda, R.D. Moir, W. Xia, D.J. Culley, G. Crosby, and R.E. Tanzi, The inhalation anesthetic isoflurane induces a vicious cycle of apoptosis and amyloid beta-protein accumulation. J Neurosci 27 (2007) 1247-54.
[3] P. Honegger, and J.M. Matthieu, Selective toxicity of the general anesthetic propofol for GABAergic neurons in rat brain cell cultures. J Neurosci Res 45 (1996) 631-6.
[4] M.F. Eckenhoff, K. Chan, and R.G. Eckenhoff, Multiple specific binding targets for inhaled anesthetics in the mammalian brain. J Pharmacol Exp Ther 300 (2002) 172-9.
[5] C.A. Butts, J. Xi, G. Brannigan, A.A. Saad, S.P. Venkatachalan, R.A. Pearce, M.L. Klein, R.G. Eckenhoff, and I.J. Dmochowski, Identification of a fluorescent general anesthetic, 1-aminoanthracene. Proc Natl Acad Sci U S A 106 (2009) 6501-6.
[6] W.A. Lea, J. Xi, A. Jadhav, L. Lu, C.P. Austin, A. Simeonov, and R.G. Eckenhoff, A high-throughput approach for identification of novel general anesthetics. PLoS One 4 (2009) e7150.
Source: NIH Chemical Genomics Center [NCGC]
Assay Submitter: Roderic Eckenhoff, University of Pennsylvania
Screening Center PI: Christopher P. Austin, NIH
Probe Development: NIH Chemical Genomics Center [NCGC]
Three uL of reagents (free 1-AMA (50% saturated solution of 1-aminoanthracene
in PBS) in columns 3, 4 as negative control and 1-AMA/apoferritin mixture (10 uM horse-spleen apoferritin in 50% saturated 1-aminoanthracene in PBS) in columns 1, 2, 5-48) was dispensed into 1536-well Greiner black assay plates. Compounds (23 nL) were transferred via Kalypsys pintool equipped with 1,536-pin array (10 nL slotted pins, V&P Scientific, San Diego, CA). Titration of the positive control, propofol, were delivered via pin transfer from separate control plates to the 2nd column of each assay plate. The starting concentration of the control, dissolved in DMSO, was at 160 mM, followed by two-fold dilution points in duplicate, for a total of 16 concentrations. The plates were incubated for 10 min at room temperature, and then read on an EnVision HTS multilabel reader (Perkin-Elmer, Waltham, MA) (end point read, 3 min/plate) using Fura2 BFP excitation filter (380 nm, bandwidth 10 nm) and fluorescein emission filter (535 nm, bandwidth 25 nm) set. A LANCE/DELFIA dichroic mirror with a cutoff wavelength at 400 nm was used to maximize signal accuracy and strength. Vehicle-only plates, with DMSO being pin-transferred to the entire column 5-48 compound area, were inserted uniformly at the beginning and the end of each library in order to monitor for and record any shifts in the background. Activity was computed as the normalized fluorescence response relative to free 1-AMA and 1-AMA/apoferritin complex values. Concentration-effect relationships were derived by using curve fitting algorithms developed in-house (http://ncgc.nih.gov/pub/openhts/). […]
`O=[N+]([O-])c1ccc(CNc2cccc(Cl)c2)s1`: the Potency was 15.8 µM (active).

In the case of `Cc1ccccc1Nc1nc2ccccc2s1`, the Potency is 14.1 µM (active).

As to `O=C(CSCc1ccccc1)Nc1cc([N+](=O)[O-])ccc1F`, the Potency is 31.6 µM (active).

For `ClC1(Cl)CC1CSc1nc2ccccc2[nH]1` (stereo not given), the Potency was 15.8 µM (active).

For the compound `O=C(NC1CCCCCC1)c1nnc(Cc2ccc(Cl)cc2)o1`, the Potency was 15.8 µM (active).

Take `O=C(NC1CCCCCCC1)c1ccc(Br)o1`: the Potency was 17.8 µM (active).

For `N/C(Cc1ccc(Cl)cc1)=N\OC(=O)c1cccc2ccccc12`, the Potency was 8.91 µM (active).

Take `CC1CCCN(C(=O)Cc2cccc3ccccc23)C1` (stereo not given): the Potency was 31.6 µM (active).

For `CC1CCCC(NC(=O)COC(=O)c2ccc(N(C)C)cc2)C1C` (stereo not given), the Potency is 7.08 µM (active).

For `O=C(Nc1ccc(Cl)c(Cl)c1)OCc1cncs1`, the Potency is 28.2 µM (active).

On to `COc1ccc(CNC(=O)CN2N=C(c3ccc(Cl)cc3)CCC2=O)cc1`, for which the Potency is 20.7 µM (active).

With `Cc1ccc(NCc2ccccc2)cc1`, the Potency is 10 µM (active).

`Nc1ccc(C23CC4CC(CC(C4)C2)C3)cc1`: the Potency is 7.08 µM (active).

In the case of `CCN(CC)c1cccc(OC2=NS(=O)(=O)c3ccccc32)c1`, the Potency is 17.8 µM (active).

With `Cc1ccc(-c2ccc(=O)n(CC(=O)NC(C)c3ccccc3)n2)cc1` (stereo not given), the Potency was 20 µM (active).

Turning to `CCCn1nnc(NC(=O)COc2ccc(C3CCCCC3)cc2)n1`, the Potency is 12.6 µM (active).

Turning to `O=c1sc2ccccc2c(=O)n1Cc1ccccc1F`, the Potency is 8.91 µM (active).

Consider `O=C(NC1CCCCCCC1)c1cc(COc2ccc3ncccc3c2)on1`, for which the Potency is 12.6 µM (active).

For `Cc1cccc(NC(=O)N2CCCCCC2)c1C`, the Potency was 8.91 µM (active).

As to `Cc1cc(NS(=O)(=O)c2ccccc2)cc(Cl)c1O`, the Potency is 11.2 µM (active).

As to `CN(C)c1ccc(C(=S)N2CCCCCC2)cc1`, the Potency is 25.1 µM (active).

In the case of `O=C(CSc1nnnn1C1CCCCC1)Nc1nc2c(s1)CCCC2`, the Potency is 31.6 µM (active).

Regarding `Oc1ccc(NCc2ccc(OCc3ccccc3Cl)cc2)cc1`, the Potency is 17.8 µM (active).

As to `Cc1ccc(NCc2ccccc2O)c(C)c1`, the Potency was 12.6 µM (active).

On to `O=C1NC2(CCCCCC2)Oc2ccccc21`, for which the Potency is 20 µM (active).

Regarding `CC1CCCN(C(=O)COc2ccc(Nc3ccccc3)cc2)C1` (stereo not given), the Potency was 25.1 µM (active).

In the case of `Nc1nnc(SCC(=O)NC23CC4CC(CC(C4)C2)C3)s1`, the Potency was 7.94 µM (active).

With `Cc1cccc(OCCC(=O)OCC(=O)N2CCc3ccccc32)c1`, the Potency was 10 µM (active).

As for `Cc1ccc(CNc2ncnc3c2cnn3-c2ccc(C)cc2C)cc1`, the Potency was 15.8 µM (active).

`O=C(COC(=O)CC1CC2CCC1C2)Nc1ccc(F)cc1` (stereo not given): the Potency is 20 µM (active).

Take `COc1cccc(CNc2ccc(F)c(Cl)c2)c1`: the Potency was 7.94 µM (active).

For the compound `Nc1cc(N)nc(SCC(=O)N2CCc3ccccc32)n1`, the Potency is 7.08 µM (active).

Turning to `Cc1ccc(CN=C2Nc3ccccc3CS2)cc1`, the Potency was 14.1 µM (active).

Take `O=C(CCSc1ccccc1)NC(=O)COC(=O)C1CCCCC1`: the Potency was 35.5 µM (active).

On to `NC(=O)COC(=O)CC12CC3CC(CC(Br)(C3)C1)C2`, for which the Potency is 17.8 µM (active).

Consider `O=C1C(Cl)=C(N2CCOCC2)C(=O)N1c1ccccc1Cl`, for which the Potency is 15.8 µM (active).

In the case of `O=C(CCN1CCN(CCO)CC1)Nc1ccc(C2CCCC2)cc1`, the Potency is 31.6 µM (active).

`O=C1CC(c2ccc(O)cc2)Oc2ccccc21` (stereo not given): the Potency is 15.8 µM (active).

`O=C(OCC(=O)C12CC3CC(CC(C3)C1)C2)c1ccccn1`: the Potency is 14.1 µM (active).

With `Cc1ccc(C2=NN(CC(=O)NC(C)c3ccccc3)C(=O)CC2)cc1` (stereo not given), the Potency was 31.6 µM (active).
